High-throughput results (PubChem BioAssay)
An excerpt weighted towards active compounds, which were near 27% of everything screened.
Cav32 inh: blocks human Cav3.2 T-type calcium channel; Cav3.2-expressing cells, Fluo-4 calcium fluorescence FDSS; active compounds read low; 4% of 100,000 active; AID 449739; B-score at 10 µM; O95180;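 active means single-dose well whose peak fluorescence ratio is a statistical outlier from its plate by either plate-standardised score or position-corrected B-score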
CYP2C19 activ: activators of human cytochrome P450 2C19 | P33261 | activation factor at 5 µM | 96,000 tested, under 10 active | recombinant CYP2C19, luciferin-H EGE luminescence; active compounds read high; 0 = fully inhibited enzyme, 1 = untreated enzyme;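 active means activation factor of at least 2 at 5 µM in the primary screen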;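 further: 0 = wells with 2.5 mM tranylcypromine and 1 = vehicle-only wells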
Target sequence (P33261 whole entry, looked up): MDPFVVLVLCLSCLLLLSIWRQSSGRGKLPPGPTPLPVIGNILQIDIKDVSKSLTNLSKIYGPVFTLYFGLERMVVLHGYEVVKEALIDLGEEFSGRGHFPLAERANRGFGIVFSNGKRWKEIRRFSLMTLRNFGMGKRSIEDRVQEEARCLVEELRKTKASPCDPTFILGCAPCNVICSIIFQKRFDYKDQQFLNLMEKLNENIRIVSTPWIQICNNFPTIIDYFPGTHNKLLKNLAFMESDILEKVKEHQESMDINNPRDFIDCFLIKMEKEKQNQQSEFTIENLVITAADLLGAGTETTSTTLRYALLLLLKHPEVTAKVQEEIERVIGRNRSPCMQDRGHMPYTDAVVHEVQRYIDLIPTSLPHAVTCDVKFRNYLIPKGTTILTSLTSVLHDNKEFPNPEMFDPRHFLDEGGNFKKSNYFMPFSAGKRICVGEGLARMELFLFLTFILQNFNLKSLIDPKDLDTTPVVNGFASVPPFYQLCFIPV
CYP2C9 activ: activators of human CYP2C9; 1.4% of 96,000 active; recombinant CYP2C9, luciferin-H conversion, luminescence; active compounds read high; factor 1 = untreated enzyme, 0 = blocked; activation factor at 5 µM; P11712;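 active means activation factor of 2 or more for CYP2C9 at a 5 µM dose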;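 further: 0 = sulfaphenazole-blocked wells and 1 = vehicle-only wells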
CYP2C19 inhib: inhibitors of human CYP2C19; P33261; AID 778; CYP2C19 Supersomes, luciferin-H EGE luminescence, 30 min; 21% of 96,000 active; inhibition, % at 5 µM;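 active means CYP2C19 inhibition above a set limit at 5 µM in the primary screen, cut at about 50% in these data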;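 further: plate controls were negative control wells for no effect and 2.5 mM tranylcypromine positive control for full effect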
CYP2C9 inh: blocks human cytochrome P450 2C9. P11712. CYP2C9 Supersomes, luciferin-H conversion, luminescence. inhibition, % at 5 µM. 20% of 96,000 active;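 active means blocking of liver enzyme CYP2C9 beyond about 50% at 5 µM, limit read from the data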
* hit, by the source's call; x = not tested or not shown.

SMILES	Cav32 inh	CYP2C19 activ	CYP2C9 activ	CYP2C19 inhib	CYP2C9 inh
Cc1c(C)c2cc(Cl)c(OCc3nn[nH]n3)cc2oc1=O	0.92	0.1	0.1	92*	94*
CC(=O)Nc1ccc(C2Nc3ccccc3C(=O)N2C2CCCCC2)cc1 (stereo not given)	0.13	0.5	0.2	47	84*
O=C(c1ccco1)N1CCN(C(=O)c2ccccc2Oc2ccccc2)CC1	-5*	x	x	x	x
CC(=O)Nc1nc(COc2ccccc2)cs1	0.033	0.1	0.4	89*	59*
CC(=O)Nc1cc(C(=O)OCC(=O)c2ccc(Cl)cc2Cl)ccc1C	0.44	0.7	2*	34	-102
COc1ccc(NS(=O)(=O)c2cccc(C(=O)O)c2)cc1	0.39	0.8	1.2	19	-20
Cc1cccn2cc(-c3ccc(F)cc3)nc12	-0.078	0.3	0.6	67*	38
O=C(CSc1nnc(C2CC2)n1-c1ccccc1)NCCc1ccccc1	0.58	0.8	1	18	5
Cc1ccc(NC(=S)N/C(=N/S(=O)(=O)c2ccccc2)c2ccccc2)cc1	-0.71	0.8	0.2	20	82*
COc1ccc(S(=O)(=O)n2nc(OC(=O)c3c(-c4ccccc4Cl)noc3C)cc2N)cc1	-5.4*	0.6	0.1	38	94*
CCOC(=O)C1(C)/C(=N/Nc2ccc(Cl)cc2)C(=O)C(=O)N1c1ccccc1 (stereo not given)	-3.3	1.2	1	-18	-2
Cc1[nH]c2c(ccc3ccccc32)c1C1C(CCN)C1(C)C (stereo not given)	-0.71	0.9	0.7	13	31
O=C1N2c3ccccc3CCc3cccc(c32)C1(O)C(F)(F)F (stereo not given)	-5.6*	0.5	0.7	52*	34
CCn1c(SCC(=O)N2c3ccccc3Sc3ccccc32)nnc1-c1ccco1	-3.5	0.1	0.2	89*	83*
Cc1scc(C(=O)N/N=C/c2ccc(OCC(C)C)cc2)c1C	-4.3*	0.3	0.2	72*	82*
Cc1ccc2cc3cc(C(=O)N4CCN(C(=O)c5ccco5)CC4)sc3nc2c1	x	0.4	0.5	64*	47
CC(=O)NCCc1nc2ccccc2n1Cc1ccccc1	-0.86	0.4	0.8	59*	17
Cc1c(C(=O)NCCC2=CCCCC2)cccc1[N+](=O)[O-]	-0.41	0.7	1	25	-2
c1cc(C(c2nnnn2C2CCCC2)N2CCOCC2)ccn1 (stereo not given)	0.36	0.2	0.7	83*	28
COc1ccc(Nc2ncccc2C(=O)O)cc1	-0.17	1	0.7	-4	32
CC(C)(C)OC(=O)NCCCC[C@H](NC(=O)c1nc[nH]c1C(=O)NC1CCN(C(=O)OC(C)(C)C)CC1)C(=O)OC(C)(C)C	-3.4	x	x	x	x
Cc1cc(NC(=O)COC(=O)C2CCN(S(=O)(=O)c3c(Cl)cccc3Cl)CC2)no1	-2.4	0.6	0.6	42	42
O=C(Nc1ccc(OCC(F)(F)C(F)F)c(C(F)(F)F)c1)c1ccccc1O	-0.014	0.7	1.3	26	-29
COc1ccc(S(=O)(=O)Nc2ccc(C(F)(F)F)cc2)cc1OC	-4.8*	0	0.4	99*	62*
N#CCSc1nnc(-c2ccccc2)c(-c2ccccc2)n1	-1.7	0.7	0.6	32	39
SMILES	Cav32 inh	CYP2C19 activ	CYP2C9 activ	CYP2C19 inhib	CYP2C9 inh
CC(C)(Cl)C1Cc2cc3ccc(=O)oc3cc2O1 (stereo not given)	-0.32	1	1	-2	-1
COc1ccc(S(=O)(=O)N2CC(C)N(S(=O)(=O)c3ccc(OC)cc3)CC2C)cc1 (stereo not given)	-1.9	0.7	1	30	0
CSc1ncc(Cl)c(C(=O)Nc2sc3c(c2C(=O)NCc2ccco2)CCCC3)n1	-0.85	0.9	0.7	5	28
CCN(CC)C(=O)COc1ccc(CC(=O)O)cc1OC	1.1	1.1	1	-6	2
O=C(NCCCN1CCOCC1)c1cc(-c2ccc(Br)cc2)on1	0.77	1.1	1	-11	-1
O=C(OCN1C(=O)c2ccccc2C1=O)c1ccco1	-0.58	1	1.1	4	-6
